In PubChem BioAssay one finds growth inhibition, inhibition and outcome data, which are given here for 19 compounds.

Each structure is given as a SMILES string. Values without a mark were called inactive. For some assays here: Measured potencies and affinities stand elsewhere. Activity calls are given as the source filed them. Unless noted, how the calls were made is not given here.

Usually inhibition stands for the relative decrease from the control value, in per cent.

Assay [1] is described as follows: antimalarial activity against Dd2 strain (AID 2302;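 active means growth inhibition above 50% at the single 2 µM test dose, taken to imply half-maximal potency below 2 µM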;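 further: 0% = DMSO untreated growth and 100% = chloroquine plus artemisinin killed control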). The following applies: P. falciparum Dd2 in RBCs, LDH growth readout, 72 h; at 2 µM; stronger effect = higher value.
The nature of assay [2]: human hepatoma cell viability loss – ATP luminescence, cytotoxicity control for P. falciparum antimalarial project, primary screen (AID 2303;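 active means inhibition above 50%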;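 further: 0% = DMSO wells and 100% = digitonin-killed cells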). To be noted: HepG2 viability, 24-48 h, at 10 µM, stronger effect = higher value.
Assay [3] deals with L-lactate dehydrogenase (Plasmodium falciparum (isolate CDC / Honduras)) (UniProt Q27743). The assay can be described thus: PfLDH activity inhibition – cell lysate, 3D7 strain, counter-screen for P. falciparum growth inhibition project (AID 2304).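 Further: 0% = vehicle and 100% = reference inhibitor.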 The following applies: P. falciparum 3D7 crude extract, LDH APAD/NBT absorbance; at 2 µM; stronger effect = higher value.
A short description of assay [4]: inhibition of 3D7 malaria parasite growth – strain 3D7 (AID 2306).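 Further: 0% = DMSO wells and 100% = chloroquine plus artemisinin control wells.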 To be noted: P. falciparum 3D7 erythrocytic growth, LDH absorbance, 72 h; at 2 µM; stronger effect = higher value.
The target of assay [5] is Calcium-dependent protein kinase 1 (Plasmodium falciparum (isolate 3D7)) (UniProt P62344). The assay can be described thus: PfCDPK1 kinase inhibitors, biochemical, TCAMS library (AID 1159585; cut-off not given, nearly all actives have IC50 up to about 0.98 µM;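 further: inhibitors leave more ATP so luminescence rises with inhibition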). To be noted: recombinant PfCDPK1, Kinase-Glo ATP depletion luminescence. (In general: Kinase-Glo measures the ATP left after a reaction by luminescence.)
The target of assay [6] is Plasmodium falciparum protein kinase 6 (PK6, PF3D7_1337100) (UniProt Q8IDW1). The assay can be described thus: PfPK6 kinase inhibitors, biochemical, TCAMS library (AID 1159586). To be noted: recombinant PfPK6, Kinase-Glo ATP depletion luminescence.
Assay [7] addresses Protein kinase 7 (PK7), Plasmodium falciparum 3D7 (PF3D7_0213400) (UniProt Q7YTF7). The assay is described as follows: inhibition of Plasmodium PK7 catalytic activity – biochemical, TCAMS antimalarial set, Kinase-Glo luminescence (AID 1159587). To be noted: recombinant PfPK7, Kinase-Glo ATP depletion luminescence.
For assay [8], the target named is Calcium-dependent protein kinase 4 (Plasmodium falciparum (isolate 3D7)) (UniProt Q8IBS5). The assay is described as follows: PfCDPK4 kinase inhibitors, biochemical, TCAMS library (AID 1159588; cut-off not given, nearly all actives have IC50 up to about 0.91 µM). The following applies: recombinant PfCDPK4, Kinase-Glo ATP depletion luminescence.
Chain of Calcium-dependent protein kinase 4 (Plasmodium falciparum (isolate 3D7)) (Q8IBS5 whole entry, looked up): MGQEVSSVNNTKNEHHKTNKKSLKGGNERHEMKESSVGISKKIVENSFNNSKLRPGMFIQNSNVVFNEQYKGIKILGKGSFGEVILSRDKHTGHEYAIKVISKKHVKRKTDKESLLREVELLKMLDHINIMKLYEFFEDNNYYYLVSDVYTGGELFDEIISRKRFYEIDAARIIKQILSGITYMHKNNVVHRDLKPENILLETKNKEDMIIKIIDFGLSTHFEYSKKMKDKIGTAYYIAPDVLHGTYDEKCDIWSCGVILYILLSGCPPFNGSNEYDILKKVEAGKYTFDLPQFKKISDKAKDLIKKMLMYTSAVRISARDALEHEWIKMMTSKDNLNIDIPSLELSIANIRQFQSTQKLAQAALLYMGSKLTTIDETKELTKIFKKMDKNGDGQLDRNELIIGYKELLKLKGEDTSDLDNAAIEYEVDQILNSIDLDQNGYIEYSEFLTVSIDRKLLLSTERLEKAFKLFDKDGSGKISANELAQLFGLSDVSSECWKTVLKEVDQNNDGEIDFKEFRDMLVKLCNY

Chain of Plasmodium falciparum protein kinase 6 (PK6, PF3D7_1337100) (Q8IDW1 1-305): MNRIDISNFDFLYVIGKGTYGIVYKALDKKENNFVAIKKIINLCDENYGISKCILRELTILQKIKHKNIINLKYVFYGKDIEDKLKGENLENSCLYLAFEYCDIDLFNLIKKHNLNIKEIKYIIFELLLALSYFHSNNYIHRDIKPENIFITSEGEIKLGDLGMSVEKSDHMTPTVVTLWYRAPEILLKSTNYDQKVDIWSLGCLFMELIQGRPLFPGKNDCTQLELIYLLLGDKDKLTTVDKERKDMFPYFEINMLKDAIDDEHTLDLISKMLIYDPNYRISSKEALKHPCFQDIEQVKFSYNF
Chain of Protein kinase 7 (PK7), Plasmodium falciparum 3D7 (PF3D7_0213400) (Q7YTF7 1-343): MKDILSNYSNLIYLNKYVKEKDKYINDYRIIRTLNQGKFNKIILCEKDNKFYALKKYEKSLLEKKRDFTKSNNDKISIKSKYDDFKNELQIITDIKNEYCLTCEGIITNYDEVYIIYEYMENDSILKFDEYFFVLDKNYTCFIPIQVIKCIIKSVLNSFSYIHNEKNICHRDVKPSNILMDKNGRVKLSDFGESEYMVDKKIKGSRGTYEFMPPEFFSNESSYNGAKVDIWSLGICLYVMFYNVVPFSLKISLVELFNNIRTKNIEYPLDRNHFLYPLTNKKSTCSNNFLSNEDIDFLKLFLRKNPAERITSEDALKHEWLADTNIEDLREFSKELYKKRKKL
Chain of L-lactate dehydrogenase (Plasmodium falciparum (isolate CDC / Honduras)) (Q27743 whole entry, looked up): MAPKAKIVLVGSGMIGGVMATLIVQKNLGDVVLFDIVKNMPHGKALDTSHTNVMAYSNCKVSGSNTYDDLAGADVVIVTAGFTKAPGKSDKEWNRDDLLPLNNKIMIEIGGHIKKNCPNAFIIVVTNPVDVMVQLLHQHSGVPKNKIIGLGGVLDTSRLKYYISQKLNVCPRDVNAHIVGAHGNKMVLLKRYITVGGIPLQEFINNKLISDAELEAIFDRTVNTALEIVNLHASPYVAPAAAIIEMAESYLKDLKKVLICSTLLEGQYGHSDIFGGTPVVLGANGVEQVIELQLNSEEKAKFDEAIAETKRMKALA
Chain of Calcium-dependent protein kinase 1 (Plasmodium falciparum (isolate 3D7)) (P62344 whole entry, looked up): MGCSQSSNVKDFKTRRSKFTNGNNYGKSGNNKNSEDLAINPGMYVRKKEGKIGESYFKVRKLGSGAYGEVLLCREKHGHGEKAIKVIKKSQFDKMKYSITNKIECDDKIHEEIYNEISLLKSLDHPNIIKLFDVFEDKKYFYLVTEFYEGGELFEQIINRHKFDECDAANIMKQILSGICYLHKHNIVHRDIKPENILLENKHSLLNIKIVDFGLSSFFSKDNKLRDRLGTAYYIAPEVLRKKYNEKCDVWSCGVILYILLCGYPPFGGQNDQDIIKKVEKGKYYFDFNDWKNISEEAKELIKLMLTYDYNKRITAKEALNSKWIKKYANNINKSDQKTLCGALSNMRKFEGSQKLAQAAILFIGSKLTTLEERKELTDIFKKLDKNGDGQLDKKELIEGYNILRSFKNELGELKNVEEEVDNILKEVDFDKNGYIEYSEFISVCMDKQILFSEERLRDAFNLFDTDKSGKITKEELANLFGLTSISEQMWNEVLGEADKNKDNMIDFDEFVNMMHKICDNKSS

With `COc1cc(NC(=O)c2sc(-c3ccc(Cl)cc3)cc2NC(=O)c2cccc(N(C)C)c2)ccc1OCCN1CCCC1`, the growth inhibition in assay [1] is 67% (active); in assay [4], 99% (active). The inhibition is 49% in assay [2] and -3% in assay [3]. For the same compound, the outcome in assay [5], in assay [6], in assay [7] and in assay [8] was inactive.
In the case of `O=c1cc(NCCCNC(c2ccccc2)c2ccc(Cl)c(Cl)c2)[nH]c2ccccc12` (configuration not stated), the growth inhibition in assay [1] was 94% (active); in assay [4], 89% (active). Also, the inhibition in assay [2] is 13%; in assay [3] it was 3%. In addition, the result in assay [5], in assay [6], in assay [7] and in assay [8] was inactive.
As for `O=C(Nc1cccc(CN2CCN(C(=O)c3cccc(F)c3)CC2)c1)c1cccs1`, the growth inhibition in assay [1] and in assay [4] was 95% (active) in each case. In addition, the inhibition in assay [2] is 17%; in assay [3] it was 1%. Also, the outcome in assay [5], in assay [6], in assay [7] and in assay [8] was inactive.
As to `Nc1ccn([C@@H]2O[C@H](COC(c3ccccc3)(c3ccccc3)c3ccccc3)[C@@H](O)[C@@H]2O)c(=O)n1`, the growth inhibition in assay [1] is 2%; in assay [4] it was 93% (active). Also, the inhibition in assay [2] was 26%; in assay [3], 1%. Besides, the result in assay [5], in assay [6], in assay [7] and in assay [8] was inactive.
Consider `CCN1CCC(N(Cc2ccc(-c3ccc(C(F)(F)F)cc3)cc2)C(=O)Cn2c(CCc3cccc(F)c3F)cc(=O)c3c2CCCC3)CC1`, for which the growth inhibition in assay [1] was 96% (active); in assay [4], 100% (active). The inhibition is 55% (active) in assay [2] and 0% in assay [3]. Further, the outcome in assay [5], in assay [6], in assay [7] and in assay [8] was inactive.
With `Cc1cccc2[nH]c(-c3ccc(-c4ccc(CNCC(C)C)cc4)cc3)nc12`, the growth inhibition was 90% (active) in assay [1] and 100% (active) in assay [4]. Also, the figures for the inhibition in assay [2] and in assay [3] were 14% and -1%, respectively. In addition, the outcome in assay [5], in assay [6], in assay [7] and in assay [8] was inactive.
Regarding `COc1ccc(-c2cccc(NC(=O)c3ccc(Cl)cc3)c2)cc1CNC(C)C`, the growth inhibition was 44% in assay [1] and 101% (active) in assay [4]. For the same compound, the inhibition in assay [2] is 53% (active); in assay [3] it was -4%. Besides, the result in assay [5], in assay [6], in assay [7] and in assay [8] was inactive.
On to `N#Cc1ccc2[nH]cc(CN3CCC4(CC3)CN(CCNCc3ccccc3)C(=O)O4)c2c1`, for which the growth inhibition in assay [1] is 0%; in assay [4], 100% (active). Moreover, the inhibition in assay [2] is -5%; in assay [3], -1%. Besides, the outcome in assay [5], in assay [6], in assay [7] and in assay [8] was inactive.
For the compound `O=C(Nc1cc(F)cc(F)c1)N1CCOC(CCN2CCC3(CCc4ccccc43)CC2)(c2ccc(Cl)c(Cl)c2)C1` (configuration not stated), the results for the growth inhibition in assay [1] and in assay [4] were 86% (active) and 100% (active), respectively. Moreover, the figures for the inhibition in assay [2] and in assay [3] were 32% and 4%, respectively. Moreover, the outcome in assay [5], in assay [6], in assay [7] and in assay [8] was inactive.
`COc1ccc2nc3cc(Cl)ccc3c(Nc3ccc(C(=O)O)cc3)c2c1`: the growth inhibition in assay [1] is 95% (active); in assay [4], 94% (active). Besides, the inhibition is -7% in assay [2] and 6% in assay [3]. Also, the result in assay [5], in assay [6], in assay [7] and in assay [8] was inactive.
With `CCOC(=O)c1ccc(-c2cnc(N)c(-c3nc4c(C)cccc4[nH]3)c2)cc1`, the values for the growth inhibition in assay [1] and in assay [4] were 79% (active) and 102% (active), respectively. For the same compound, the inhibition in assay [2] is 43%; in assay [3], -4%. The result in assay [5], in assay [6], in assay [7] and in assay [8] was inactive.
As for `CC(C)CCN1CCCN(Cc2ccc(C(=O)NCc3ccc(Cl)cc3)cc2)CC1`, the growth inhibition in assay [1] was -4%; in assay [4], 84% (active). The inhibition in assay [2] was 16%; in assay [3] it was 1%. The outcome in assay [5], in assay [6], in assay [7] and in assay [8] was inactive.
With `O=C(Nc1cccc(CN2CCCN(Cc3cccnc3)CC2)c1)c1ccc(Cl)c(Cl)c1`, the growth inhibition in assay [1] is 19%; in assay [4], 84% (active). The inhibition was 16% in assay [2] and -2% in assay [3]. For the same compound, the outcome in assay [5], in assay [6], in assay [7] and in assay [8] was inactive.
As to `CC(C)CN1C(=O)c2ccc(C(=O)Nc3nccs3)cc2C1=O`, the growth inhibition in assay [1] was 0%; in assay [4], 89% (active). Moreover, the figures for the inhibition in assay [2] and in assay [3] were 3% and 1%, respectively. Further, the outcome in assay [5], in assay [6], in assay [7] and in assay [8] was inactive.
As for `c1ccc(CN2CCCN(c3ccc4c(c3)CCN(Cc3ccc(-c5ncc[nH]5)cc3)CC4)CC2)cc1`, the growth inhibition in assay [1] is 73% (active); in assay [4] it was 100% (active). Moreover, the results for the inhibition in assay [2] and in assay [3] were 6% and 2%, respectively. Moreover, the result in assay [5], in assay [6], in assay [7] and in assay [8] was inactive.
`O=C(Nc1cc(Cl)ccc1-n1cncn1)C1(c2ccccc2)CC1`: the growth inhibition is 91% (active) in assay [1] and 98% (active) in assay [4]. Further, the inhibition is 3% in assay [2] and -2% in assay [3]. Also, the result in assay [5], in assay [6], in assay [7] and in assay [8] was inactive.
As for `Cn1cncc1C(=O)Nc1cccc(-c2cccc(-c3nc4ccc(C(F)(F)F)cc4[nH]3)c2)c1`, the values for the growth inhibition in assay [1] and in assay [4] were 99% (active) and 103% (active), respectively. Further, the inhibition in assay [2] was 38%; in assay [3], 0%. In addition, the outcome in assay [5], in assay [6], in assay [7] and in assay [8] was inactive.
With `Cc1cc(N(C)C)nc(Nc2ccc(NC(=O)C(C)Oc3ccccc3)cc2)n1` (configuration not stated), the growth inhibition in assay [1] was 30%; in assay [4], 98% (active). Moreover, the inhibition in assay [2] is 2%; in assay [3], -1%. Moreover, the outcome in assay [5], in assay [6], in assay [7] and in assay [8] was inactive.
For the compound `O=C(Nc1cccc(CN2CCCN(CC3CC3)CC2)c1)c1ccc(-c2ccccc2)cc1`, the growth inhibition is 5% in assay [1] and 96% (active) in assay [4]. In addition, the inhibition in assay [2] is 15%; in assay [3], 6%. The result in assay [5], in assay [6], in assay [7] and in assay [8] was inactive.
